Out of some 330,000 compounds screened, about 4,200 (1.3%) were called active. Roughly 6% stayed inconclusive and do not appear here. Calls come from the whole dose curve; as a rule, active = well fitted activation curve with a large enough effect; inconclusive = small, poorly fitted or top-dose-only effect; inactive = no such curve, though single readings can be large or run the other way. The list comes from a sample in which actives are over-represented; it also holds similar structures and randomly drawn compounds. Where a call stands in place of a potency, no number is given.
Potency is the fitted concentration of half-maximal effect.

A short description of this assay: qHTS screen for small molecules that induce genotoxicity in human embryonic kidney (HEK293T) cells expressing luciferase-tagged ELG1. Note: nearly all actives have a fitted effect of over 60% in size. Conditions: HEK293T ELG1-luciferase reporter, luminescence, 16 h; series mostly up to 46 µM. In short, it runs like this: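 HEK293T cells expressing luciferase-tagged ELG1 were treated with compound or DMSO for 16 hr at 37°C. Luciferase activity was then read after 30 min with ONE-Glo at room temperature; rising signal flags genetic stress.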
In the case of `Nc1ncnc2c1ncn2[C@@H]1O[C@H](CNS(=O)(=O)c2ccc(-c3ccno3)s2)[C@@H](O)[C@H]1O`, the Potency result was “inactive”. On to `CC(=NCc1ccco1)c1c(C(F)(F)F)[nH]n(-c2nc3ccccc3s2)c1=O`, for which the Potency was 2.59 µM (active). In the case of `COc1c(Cl)cc(C(=O)Nc2ccc(Cl)cn2)cc1Cl`, the Potency result was “inactive”. `Cc1ccc(C)c(NC(=O)COC(=O)c2nn(C)c(=O)c3ccccc23)c1`: the Potency result is “inactive”. In the case of `COc1ccc(NC(=O)N(C)C[C@H]2Oc3ccc(NC(=O)C4CC4)cc3C(=O)N([C@H](C)CO)C[C@@H]2C)cc1` it was “inactive”; in that of `COC(=O)C1=C(C)N(Cc2ccccc2)C(=NCCCOC(C)C)N[C@H]1c1ccccc1`, “inactive”; in that of `COc1ccc(-n2ncc3c(N4CCCc5ccccc54)ncnc32)cc1`, 1.16 µM (active). Take `O=C(CSC(=S)N1CCOCC1)c1ccccc1`: the Potency is 2.06 µM (active). In the case of `CCC(C)N(C(=O)CSc1ncnc2c1cnn2-c1ccccc1)C1CCS(=O)(=O)C1` (stereo unspecified) it was “inactive”; in that of `C[C@H]1COC(=O)[C@H](CC(=O)OC(C)(C)C)C/C=C\C[C@@H](CC(=O)N[C@H](CO)Cc2ccccc2)C(=O)N1`, “inactive”; in that of `O=C(COc1ccc(Br)cc1F)NCC1(N2CCCCC2)CCCCC1`, “inactive”. With `COc1ccc(OCC(=O)Nc2nnc(-c3ccco3)s2)cc1` the entry was “inactive”; with `O=c1oc2ccccc2cc1-c1cn(-c2ccccc2)c(=S)[nH]1`, 0.0461 µM (active). As for `O=C(CN1C(=O)NC2(CCCCCC2)C1=O)Nc1ccc([N+](=O)[O-])cc1`, the Potency entry is “inactive”.

Take `O=C(Nc1cccc(NC(=O)c2cccc(F)c2)c1)c1ccccc1`: the Potency result is “inactive”. For the compound `NC(=O)Nc1ccc(C(=O)OCC(=O)NC2CCCc3ccccc32)cc1` (stereo unspecified), the Potency result was “inactive”.

With `CCOc1ccc2nc(N(CCN(C)C)C(=O)c3ccc4ccccc4c3)sc2c1`, the Potency entry was “inactive”. In the case of `COc1ccccc1N(CC(=O)N/N=C(\C)c1ccccc1O)S(=O)(=O)c1ccc(C)cc1` it was “inactive”; in that of `COc1ccc(CNC(=O)CNC(=O)c2sc3ccccc3c2Cl)cc1OC`, “inactive”. In the case of `O=C(CCN1C(=O)c2ccncc2C1=O)Nc1ccc2c(c1)OCCO2`, the Potency entry is “inactive”.

For the compound `Cc1cc(Cl)c(S(=O)(=O)N(C)C)cc1OCC(N)=O`, the Potency entry was “inactive”. On to `COc1cc(C2CC(=O)Oc3cc(OC)c(OC)c(OC)c32)cc(OC)c1OC` (stereo unspecified), for which the Potency entry was “inactive”. Take `CCN(C[C@H]1N[C@@](CC)(C(=O)OC)[C@H]2C(=O)N(Cc3ccccc3)C(=O)[C@@H]12)S(=O)(=O)c1ccccc1`: the Potency entry was “inactive”. Turning to `O=C(COC(=O)Cn1cnc2ccccc21)Nc1cccc2c1C(=O)c1ccccc1C2=O`, the Potency result is “inactive”. In the case of `Nc1ccc(-c2nnc(-c3ccccc3)o2)cc1` it was 16.4 µM (active); in that of `O=C1NC[C@@H](c2ccccc2)OC(=O)[C@H](Cc2ccc(F)cc2)CC/C=C/C[C@H]1CC(=O)N(CCO)Cc1ccccc1`, “inactive”; in that of `CC(=O)N(O)CCCCCNC(=O)CCC(=O)N(O)CCCCCNC(=O)CCC(=O)N(O)CCCCCNC(=O)CCC(=O)O`, “inactive”. `Nc1ccc(S(=O)(=O)Nc2nccc(/C=C/c3ccc(Br)s3)n2)cc1`: the Potency entry was “inactive”. With `Cc1ccc(N2C(=O)N3[C@@H]4c5ccccc5OC[C@@H]4[C@@H](c4ccccc4)[C@@]3(C)C2=O)cc1` the entry was “inactive”; with `O=C(CNC(=O)c1ccc(F)cc1)c1ccccc1`, 8.2 µM (active); with `O=C(COC(=O)c1n[nH]c2ccccc12)Nc1ccccc1Br`, “inactive”. As to `CN(CC(=O)NCCc1ccc(S(N)(=O)=O)cc1)CC(=O)Nc1ccc(Cl)cc1`, the Potency entry is “inactive”. As to `O=C(Nc1nc(-c2cccnc2)cs1)c1ccccc1F`, the Potency was 18.3 µM (active). Turning to `CCN(CC)Cc1cc(C(C)=O)ccc1O`, the Potency result is “inactive”.

For `Cc1ccsc1C(=O)NNC(=O)COc1ccc(Br)cc1`, the Potency entry was “inactive”.

Regarding `COc1ccc(C(=O)NC(=S)Nc2ccc(Cl)cn2)cc1OC`, the Potency result is “inactive”.

On to `O=C(Cn1cc(C(F)(F)F)ccc1=O)Nc1ccc2c(c1)OCCO2`, for which the Potency entry is “inactive”.

Regarding `CC(=O)c1cccc(OCC(=O)OCC(=O)Nc2cc(S(=O)(=O)N3CCCCC3)ccc2C)c1`, the Potency result is “inactive”. In the case of `C1=C(CCNc2ncnc3c2cnn3-c2ccccc2)CCCC1`, the Potency was 2.31 µM (active). As to `c1csc(-c2cn3c(n2)SCC3)c1`, the Potency entry is “inactive”.

`O=C(c1cc(-c2ccc(F)cc2)on1)N1CCN(c2ccc(F)cc2)CC1`: the Potency result was “inactive”. With `CCn1c(SCC(=O)NCC2CCCO2)nc2ccccc21` (stereo unspecified), the Potency entry was “inactive”.

Consider `CNC[C@H]1Oc2c(NC(=O)C3CCCCC3)cccc2C(=O)N([C@H](C)CO)C[C@@H]1C`, for which the Potency entry was “inactive”.

For `CC1(C)CC[C@@]2(C(=O)O)C(C1)C1=CCC3[C@@]4(C)CC[C@H](O)C(C)(C)C4CC[C@@]3(C)[C@]1(C)C[C@H]2O` (stereo partly specified), the Potency entry is “inactive”.

As to `O=C(Nc1ccccc1)c1ccco1`, the Potency result is “inactive”.

For `Nc1ccc(-c2sc(N)nc2-c2ccccc2)cc1`, the Potency result was “inactive”. `Clc1cccc(N=C2NN=C(c3ccc4c(c3)OCCO4)CS2)c1`: the Potency was 2.31 µM (active). With `CCN(C(=O)CSc1nnc2ccccn12)C1CCS(=O)(=O)C1` (stereo unspecified) the entry was “inactive”. `O=C(CNC(=O)c1ccccc1)NCC(=O)OCC(=O)c1ccccc1`: the Potency entry was “inactive”.

In the case of `Cc1cc(C(=O)OCC(=O)N2C(C)CCCC2C)c2ccccc2n1` (stereo unspecified), the Potency entry was “inactive”. Regarding `COc1ccc(/C=N/Nc2ccccc2C(=O)O)cc1`, the Potency was 1.3 µM (active). Consider `COc1ccc(NS(=O)(=O)c2ccc3oc(SCC(N)=O)nc3c2)cc1`, for which the Potency result is “inactive”. For the compound `Cc1ccc(C(=O)NC2CCCC(C)C2C)cc1S(=O)(=O)N1CCCCC1` (stereo unspecified), the Potency was 18.3 µM (active). `COc1cccc(-c2sc3ccc(OC)cc3c2-c2ccc(OCCN3CCCCC3)cc2)c1`: the Potency result is “inactive”.

With `O=C1[C@@H](c2ccccc2)[C@@H](c2ccccc2)N1c1cccnc1`, the Potency result is “inactive”. Turning to `COc1cc(OC)cc(C(=O)N[C@H](C(=O)NNC(=O)c2ccc(Br)cc2)C(C)C)c1`, the Potency entry is “inactive”.

With `CCN1C(=O)c2cccc3c(S(=O)(=O)Nc4ccccc4O)ccc1c23`, the Potency is 23.1 µM (active). In the case of `Cc1ccc(C(=O)OCC(=O)N2CCCCCC2)cc1S(=O)(=O)N1CCOCC1`, the Potency result is “inactive”.

Consider `COc1ccc(NC(=O)CCCC2CCCCC2)c(OC)c1`, for which the Potency was 18.3 µM (active). As for `Cc1csc(=O)n1CC(=O)Nc1ccc(S(C)(=O)=O)cc1`, the Potency entry is “inactive”. For the compound `CC[C@]12c3[nH]c4ccc(Cl)cc4c3CCN1C(=O)[C@@H](CC(=O)NCCN1CCOCC1)C[C@@H]2C(=O)N1CCN(C(=O)C2CC2)CC1`, the Potency result is “inactive”.

The values are drawn from PubChem BioAssay AID504466 (National Center for Advancing Translational Sciences (NCATS), 2011).
